In experiment [1] the target is Cell division control protein 42 homolog (Homo sapiens) (UniProt P60953). Briefly: activated mutant Cdc42 GTP-binding inhibitors, dose response, biochemical, multiplex bead flow cytometry, Bodipy-FL-GTP (AID 1333;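 active means fitted half-maximal concentration within the tested dose range, moderate curve steepness, a statistically real signal drop, and little compound fluorescence or tag-binding interference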). In general terms: A flow cytometer gives signals particle by particle.
Cell division control protein 42 homolog (Homo sapiens), sequence (P60953 whole entry, looked up): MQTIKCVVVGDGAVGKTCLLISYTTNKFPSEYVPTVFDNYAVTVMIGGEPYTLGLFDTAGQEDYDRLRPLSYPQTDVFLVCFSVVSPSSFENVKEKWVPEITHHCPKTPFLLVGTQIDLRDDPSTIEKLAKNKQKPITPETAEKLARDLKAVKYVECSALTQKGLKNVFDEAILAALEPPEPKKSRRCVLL
For experiment [2] the target is unchanged. Briefly: wildtype Cdc42 GTP-binding inhibitors, dose response, biochemical, multiplex bead flow cytometry, Bodipy-FL-GTP (AID 1334;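 active means fitted half-maximal concentration within the tested range, moderate curve steepness, significant signal drop, and little compound fluorescence or bead-linkage interference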). As to conditions: bead-based flow cytometry, Bodipy-FL-GTP binding to GST-Cdc42; at 100 µM (top of the series) unless noted.
Experiment [3] has as its target GTPase HRas (Homo sapiens) (UniProt P01112). Briefly: inhibitors of GTP binding to wildtype Ras, dose response, biochemical, multiplex bead flow cytometry (AID 1335;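 active means fitted half-maximal concentration within 10 nM to 100 µM, steepness 0.5 to 2, significant signal drop, low assay interference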). As to conditions: bead-based flow cytometry, Bodipy-GTP binding to GST-Ras; at 100 µM (top of the series) unless noted.
For experiment [4], the system named is Ras-related protein Rab-7a (dog), GTP binding. Nature of the experiment: Rab7 GTP binding inhibitors, potency, dose response, biochemical, wildtype, multiplex bead flow cytometry (AID 1336).
Experiment [5] addresses GTPase HRas (Homo sapiens) (UniProt P01112). Nature of the experiment: activated Ras mutant GTP binding inhibitors, dose response, biochemical, multiplex bead flow cytometry (AID 1341;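 active means dose-response curve with midpoint inside the tested range, moderate steepness, significant amplitude and little compound fluorescence or bead-attachment interference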;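 further: GST-tagged constitutively activated Ras mutant immobilized on beads and multiplexed with other GTPases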).
For experiment [6], the target named is Ras-related C3 botulinum toxin substrate 1 (Homo sapiens) (UniProt P63000). Briefly: wildtype Rac1 GTP binding inhibitors, dose response, biochemical, multiplex bead flow cytometry (AID 1340;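 active means dose curve with midpoint inside tested range, moderate steepness, plateau gap beyond fit error, low compound glow and bead-link interference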). As to conditions: GST-Rac1 beads, Bodipy-FL-GTP binding; at 100 µM (top of the series) unless noted.
Experiment [7] is described as follows: RPL19A-GFP modulators, yeast TOR pathway, confirmation, cell-based, S. cerevisiae, flow cytometry, cherry picks, mother/daughter gates (AID 2270;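 active means GFP response below 50% of the DMSO control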). As to conditions: S. cerevisiae RPL19A-GFP strain, 3 h, at 10 µM, stronger effect = lower value, 100 = same GFP as DMSO wells.
The nature of experiment [8]: LAP4-GFP expression modulators in yeast, confirmation, cell-based, cherry picks, flow cytometry, mother/daughter gates (AID 2271;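 active means GFP response above 150% of the DMSO control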;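 further: ratio of sample to DMSO plate mean so 100% equals DMSO level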). As to conditions: S. cerevisiae LAP4-GFP strain, 3 h, at 10 µM, stronger effect = higher value, 100 means same as DMSO control.
Experiment [9] in a line: modulators of MEP2-GFP levels in yeast, confirmation, S. cerevisiae, flow cytometry GFP, cherry picks (AID 2272;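 active means GFP response above 150% of the DMSO control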;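 further: ratio of well signal to plate DMSO mean so 100% equals DMSO level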). As to conditions: S. cerevisiae MEP2-GFP strain, 3 h, at 10 µM, stronger effect = higher value.
The nature of experiment [10]: AGP1-GFP expression modulators, hit retest, confirmation, cell-based, flow cytometry, S. cerevisiae, cherry picks (AID 2273;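 active means GFP response above 150% of the DMSO level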;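 further: median GFP channel fluorescence over the whole cell population gate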). As to conditions: S. cerevisiae AGP1-GFP strain, 3 h, at 10 µM.
A short description of experiment [11]: modulators of CIT2-GFP expression in yeast, confirmation, S. cerevisiae, GFP fusion, cherry picks, mother/daughter gates (AID 2274;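 active means GFP response above 150% of the DMSO level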). As to conditions: S. cerevisiae CIT2-GFP strain, flow cytometry, 3 h, at 10 µM, stronger effect = higher value.
[12] abbreviates: measured here: daughter cell gate.
Where [13] appears, read: measured here: mother cell gate.

Where “and” joins values, the source holds several entries; their conditions need not be identical. Equal entries are not always repeated. For part of these data: Results with a measured potency or affinity are listed apart. Calls of active or inactive are those of the source. Unless noted, how the calls were made is not given here.

GTPase HRas (Homo sapiens), sequence (P01112 whole entry, looked up): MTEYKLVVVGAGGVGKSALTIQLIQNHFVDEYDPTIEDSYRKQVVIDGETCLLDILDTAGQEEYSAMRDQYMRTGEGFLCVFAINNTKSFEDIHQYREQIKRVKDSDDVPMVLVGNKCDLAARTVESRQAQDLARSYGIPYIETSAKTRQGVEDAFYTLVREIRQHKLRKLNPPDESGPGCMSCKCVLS

Turning to `NC(=S)N=Nc1c(O)[nH]c2ccc(F)cc12`, the outcome in [1], in [4] and in [5] was inactive. Also, in experiment [2], the fluorescence, percent of control (lower = inhibition) stood at 30.2%. Besides, the GTP binding, percent of control in [3] is 64.9%.
For the compound `CCOC(=O)CN(C(=O)CSc1nnc2c(n1)[nH]c1ccc(OC)cc12)c1ccc(F)cc1`, the compound was called inactive in experiment [1], in [4] and in experiment [5]. For the same compound, the fluorescence, percent of control (lower = inhibition) in [2] turned out to be 47.9%. In [3], the GTP binding, percent of control worked out at 58.9%.
Take `O=C(C#Cc1ccc(F)cc1)c1ccc([N+](=O)[O-])cc1`: the fluorescence, percent of control (lower = inhibition) in experiment [2] was found to be 39.2%. In addition, in experiment [3], the GTP binding, percent of control was 142%. Besides, the compound was classed as inactive in [4] and in experiment [5]. The compound also gave a GTP binding signal, raw median fluorescence (lower = inhibition) (MCF (arbitrary fluorescence units)) in [6] of 48.4.
Turning to `NS(=O)(=O)c1ccc(N2N=C(c3ccccc3)CC2c2ccccc2)cc1` (centres undefined), the outcome in [1], in experiment [4] and in experiment [5] was inactive. Further, in experiment [3], the GTP binding, percent of control is 68% and 97.6%. Further, the GTP binding signal, raw median fluorescence (lower = inhibition) (MCF (arbitrary fluorescence units)) in experiment [6] was 223 and 99.4.
Turning to `COc1cc(/C=N\NC(=O)c2sc(N)nc2C)cc(OC)c1OC`, the result in [1], in experiment [4] and in experiment [5] was inactive. This compound displayed a fluorescence, percent of control (lower = inhibition) in experiment [2] of 39.4%. The GTP binding, percent of control in experiment [3] turned out to be 51.7%.
`CCS(=O)(=O)N1N=C(c2cccc(NS(C)(=O)=O)c2)CC1c1ccc(C)cc1` (centres undefined): the call in experiment [1], in experiment [4] and in experiment [5] was inactive. The compound also registered a GTP binding signal, raw median fluorescence (lower = inhibition) (MCF (arbitrary fluorescence units)) in [6] of 230. Moreover, the GFP response vs DMSO in [7] was 100% (inactive); in [7] (setting [12]), 99.1%; in experiment [7] (setting [13]), 101%; in experiment [9] it was 116% (inactive). In addition, the GFP response relative to DMSO is 101% (inactive) in experiment [8], 97.5% in [8] (measured here: daughter cell gate response) and 100% in experiment [8] (measured here: mother cell gate response). Besides, the GFP response, % of DMSO in [10] was 104% (inactive); in [11], 108% (inactive); in experiment [11] (setting [12]) it was 105%; in [11] (setting [13]), 108%.
With `COc1ccc(Cl)cc1NCc1sc(C(=O)O)cc1C`, the compound was called inactive in experiment [1], in experiment [4] and in experiment [5]. The fluorescence, percent of control (lower = inhibition) in [2] stood at 62.5%. The compound also returned a GTP binding, percent of control in experiment [3] of 84.3%.
Regarding `Cc1sc2nc3ccc(NCc4ccco4)nn3c(=O)c2c1C`, the call in [1], in experiment [4] and in experiment [5] was inactive. In experiment [3], this compound displayed a GTP binding, percent of control of 57.4%.
In the case of `CN1C(=O)N(C)c2ccc(C=O)c3cccc1c23`, the result in experiment [1], in experiment [4] and in experiment [5] was inactive. Moreover, in [2], the fluorescence, percent of control (lower = inhibition) worked out at 36.5%. In experiment [3], the GTP binding, percent of control worked out at 82.8%.
On to `O=C(NC1CCCCC1)c1cc([N+](=O)[O-])[nH]n1`, for which the call in experiment [1], in experiment [4] and in experiment [5] was inactive. The same compound had a fluorescence, percent of control (lower = inhibition) in experiment [2] of 37.3%. The GTP binding, percent of control in experiment [3] came out at 80.1%.
Regarding `CCOC(=O)c1nc(Nc2ccc(C(C)=O)cc2)c2ccccc2n1`, the call in [1], in experiment [4] and in [5] was inactive. For the same compound, the fluorescence, percent of control (lower = inhibition) in [2] stood at 36%. This compound also yielded a GTP binding, percent of control in [3] of 80.4%.
As for `CCn1cc(C=C2C(=O)c3ccccc3C2=O)c2ccccc21`, the outcome in experiment [1], in experiment [4] and in experiment [5] was inactive. The fluorescence, percent of control (lower = inhibition) in experiment [2] turned out to be 40.2%. This compound came in with a GTP binding signal, raw median fluorescence (lower = inhibition) (MCF (arbitrary fluorescence units)) in experiment [6] of 161.
For `Cc1ccc(-n2c(=O)cc(N3CCc4ccccc4C3)[nH]c2=O)cc1`, the call in experiment [1], in experiment [4] and in [5] was inactive. This compound also displayed a fluorescence, percent of control (lower = inhibition) in [2] of 58.7%. In [6], this compound came in with a GTP binding signal, raw median fluorescence (lower = inhibition) (MCF (arbitrary fluorescence units)) of 251.
Regarding `COc1ccc(-c2nnc(SCC(=O)c3cccs3)o2)cc1`, the compound was classed as inactive in experiment [1], in [4] and in experiment [5]. Besides, the fluorescence, percent of control (lower = inhibition) in experiment [2] was found to be 94.6%. This compound also registered a GTP binding, percent of control in experiment [3] of 141%.
Regarding `O=C(Nc1nc(-c2ccc(S(=O)(=O)N3CCCC3)cc2)cs1)c1ccco1`, the result in experiment [1], in experiment [4] and in experiment [5] was inactive. In experiment [2], the fluorescence, percent of control (lower = inhibition) stood at 49.8%. In experiment [3], this compound came in with a GTP binding, percent of control of 118%.

The values above are taken from PubChem BioAssay.
